Over roughly 11,000 sequences, “log2 fold change” has its median near 0.00022; the highest 2% begin near 0.34. Some of the results follow.

The target of the test is GST-SBP-SLBP (stem-loop binding protein) (Homo sapiens, UniProt Q14493 1-270). Nature of the test: targeted RNA Bind-n-Seq; RBNS binding buffer: 25 mM Tris pH 7.5, 150 mM KCl, 3 mM MgCl2, 0.1% Tween, 0.5 mg/mL BSA, 1 mM DTT; 27 nM protein, 750 pM RNA pool; temperature not stated; high values mean tight binding. The settings on record: protein: recombinant; tags: N-terminal GST and SBP (pGEX6P1-SBP); structured_RNA. In outline:
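Read counts per sequence supply the binding signal, defined as the DEseq fold change on a binary-logarithm scale. These counts came from RNA of a designed, T7-transcribed oligo pool at 750 pM that bound 27 nM of GST-SBP-tagged protein, made in Rosetta(DE3) pLysS E. coli and glutathione-purified, in RBNS binding buffer. The bound RNA was reverse transcribed with a 10-nucleotide barcoded primer, PCR-amplified and sequenced on a MiSeq with 200-cycle paired-end reads, then processed with FLASH and HISAT2 and collapsed by barcode.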
Turning to “GGUCACGUCUCAAUCAACUCAAGUCCCAGGGAAAACCCUGGCAAUUUCAACAGCUCGCAGUCAAG”, the binding signal was 0.381 ± 0.341 log2 fold change.

Regarding “GGUCACGUCUCAAUCAACUCUUCUUCCAGGGAAAUCCCUGGCAUACUCAACAGCUCGCAGUCAAG”, the binding signal amounted to 0.399 ± 0.235 log2 fold change.

Turning to “GGUCACGUCUCAAUCAACUCUUUUUCCAGGGAAACCCCUGGCAUACUCAACAGCUCGCAGUCAAG”, the binding signal is 0.44 ± 0.276 log2 fold change.

For the sequence “GGUCACGUCUCAAUCAACUCAAUCCCCAGGGAAAACCCUGGCUAUUUCAACAGCUCGCAGUCAAG”, the binding signal amounted to 0.338 ± 0.272 log2 fold change.

For “GGUCACGUCUCAAUCAACUCAUCUCCCAGGGAAAACCCUGGUAUAUUCAACAGCUCGCAGUCAAG”, the binding signal came to 0.374 ± 0.346 log2 fold change.

As for “GGUCACGUCUCAAUCAACUCUUUUCCCAGGGAAAUCCCUGGCAUACUCAACAGCUCGCAGUCAAG”, the binding signal stood at 0.334 ± 0.22 log2 fold change.

As to “GGUCACGUCUCAAUCAACUCUAUUCCCAGGGAAACCCCUGGCAUACUCAACAGCUCGCAGUCAAG”, the binding signal came out at 0.311 ± 0.273 log2 fold change.

On to “GGUCACGUCUCAAUCAACUCUACUCCCAGGGAAAACCCUGGUAAUUUCAACAGCUCGCAGUCAAG”, for which the binding signal stood at 0.454 ± 0.318 log2 fold change.

For “GGUCACGUCUCAAUCAACUCUAUUCCCAGGGAAAACCCUGGCAUUUUCAACAGCUCGCAGUCAAG”, the binding signal was 0.49 ± 0.262 log2 fold change.

On to “GGUCACGUCUCAAUCAACUCUUUUUCCAGGGAAACCCCUGGUAUACUCAACAGCUCGCAGUCAAG”, for which the binding signal was 0.445 ± 0.233 log2 fold change.

Consider “GGUCACGUCUCAAUCAACUCAACUUCCAGGGAAAACCCUGGCAUUUUCAACAGCUCGCAGUCAAG”, for which the binding signal stood at 0.305 ± 0.262 log2 fold change.

On to “GGUCACGUCUCAAUCAACUCAAUCCCCAGGGAAAACCCUGGCAUACUCAACAGCUCGCAGUCAAG”, for which the binding signal stood at 0.351 ± 0.232 log2 fold change.

For the sequence “GGUCACGUCUCAAUCAACUCUUUUUCCAGGGAAAACCCUGGCAUGUUCAACAGCUCGCAGUCAAG”, the binding signal amounted to 0.34 ± 0.244 log2 fold change.

Regarding “GGUCACGUCUCAAUCAACUCUUUUUCCAGGGAAAACCCUGGCGUAUUCAACAGCUCGCAGUCAAG”, the binding signal turned out to be 0.352 ± 0.225 log2 fold change.

In the case of “GGUCACGUCUCAAUCAACUCAGUUUCCAGGGAAAACCCUGGCUUUCUCAACAGCUCGCAGUCAAG”, the binding signal was 0.31 ± 0.297 log2 fold change.

For “GGUCACGUCUCAAUCAACUCUUCUCCCAGGGAAACCCCUGGCAUUCUCAACAGCUCGCAGUCAAG”, the binding signal amounted to 0.304 ± 0.257 log2 fold change.

In the case of “GGUCACGUCUCAAUCAACUCAUCUCCCAGGGAAAACCCUGGCAUUCUCAACAGCUCGCAGUCAAG”, the binding signal is 0.367 ± 0.304 log2 fold change.

Turning to “GGUCACGUCUCAAUCAACUCCUUAGAGGGGGGGAAAACCCCUUUACCCUCAACUUCAACAGCUCGCAGUCAAG”, the binding signal came to 0.489 ± 0.43 log2 fold change.

Take “GGUCACGUCUCAAUCAACUCAAUGGAGGGGGGGAAAACCCCUUUACCCUCAAAAUCAACAGCUCGCAGUCAAG”: the binding signal was 0.547 ± 0.434 log2 fold change.

“GGUCACGUCUCAAUCAACUCCUUAGAGGGGGGGAAAACCCCUUUACCCUCAACCUCAACAGCUCGCAGUCAAG”: the binding signal was determined as 0.395 ± 0.407 log2 fold change.

“GGUCACGUCUCAAUCAACUCCUUAGAGGGGGGGAAAACCCCUUUACCCUCAAAAUCAACAGCUCGCAGUCAAG”: the binding signal was found to be 0.546 ± 0.43 log2 fold change.

In the case of “GGUCACGUCUCAAUCAACUCCUUAGAGGGGGGGAAAACCCCUUUACCCUCGUUAUCAACAGCUCGCAGUCAAG”, the binding signal is 0.302 ± 0.406 log2 fold change.

“GGUCACGUCUCAAUCAACUCUUCAGAGGGGGGGAAAACCCCUUUACCCUCACAAUCAACAGCUCGCAGUCAAG”: the binding signal was determined as 0.311 ± 0.418 log2 fold change.

Regarding “GGUCACGUCUCAAUCAACUCAUAGGAGGGGGGGAAAACCCCUUUACCCUCAACUUCAACAGCUCGCAGUCAAG”, the binding signal is 0.451 ± 0.453 log2 fold change.

For the sequence “GGUCACGUCUCAAUCAACUCCCCAGAGGGGGGGAAAACCCCUUUACCCUCAUCCUCAACAGCUCGCAGUCAAG”, the binding signal is 0.566 ± 0.415 log2 fold change.

On to “GGUCACGUCUCAAUCAACUCAUCAGAGGGGGGGAAAACCCCUUUACCCUCAACUUCAACAGCUCGCAGUCAAG”, for which the binding signal is 0.39 ± 0.431 log2 fold change.

Consider “GGUCACGUCUCAAUCAACUCAUAGGAGGGGGGGAAAACCCCUUUACCCUCAUCAUCAACAGCUCGCAGUCAAG”, for which the binding signal is 0.315 ± 0.446 log2 fold change.

In the case of “GGUCACGUCUCAAUCAACUCAUCAGAGGGGGGGAAAACCCCUUUACCCUCAUCCUCAACAGCUCGCAGUCAAG”, the binding signal turned out to be 0.388 ± 0.447 log2 fold change.

For “GGUCACGUCUCAAUCAACUCCUUAGAGGGGGGGAAAACCCCUUUGCCCUCAACAUCAACAGCUCGCAGUCAAG”, the binding signal amounted to 0.411 ± 0.394 log2 fold change.

On to “GGUCACGUCUCAAUCAACUCCUUAGAGGGGGGGAAAACCCCUUUGCCCUCGUUUUCAACAGCUCGCAGUCAAG”, for which the binding signal was determined as 0.342 ± 0.445 log2 fold change.

For the sequence “GGUCACGUCUCAAUCAACUCCUUAGAGGGGGGGAAAACCCCUUUGCCCUCCGUAUCAACAGCUCGCAGUCAAG”, the binding signal is 0.307 ± 0.406 log2 fold change.

As to “GGUCACGUCUCAAUCAACUCCUUAGAGGGGGGGAAAACCCCUUUGCCCUCACCGUCAACAGCUCGCAGUCAAG”, the binding signal is 0.412 ± 0.444 log2 fold change.

Turning to “GGUCACGUCUCAAUCAACUCUACGGCAGGAGUUUACUCCUGGAAUCUCAACAGCUCGCAGUCAAG”, the binding signal stood at 0.318 ± 0.232 log2 fold change.

For the sequence “GGUCACGUCUCAAUCAACUCAAUAGAGGGGGGGAAAACCCCUUUACCCUCACCAUCAACAGCUCGCAGUCAAG”, the binding signal is 0.306 ± 0.41 log2 fold change.

Regarding “GGUCACGUCUCAAUCAACUCAAAAGAGGGGGGGAAAACCCCUUUACCCUCACCAUCAACAGCUCGCAGUCAAG”, the binding signal was 0.563 ± 0.413 log2 fold change.

Turning to “GGUCACGUCUCAAUCAACUCCACAGAGGGGGGGAAAACCCCUUUACCCUCCAUCUCAACAGCUCGCAGUCAAG”, the binding signal was found to be 0.416 ± 0.406 log2 fold change.

Regarding “GGUCACGUCUCAAUCAACUCAACAGAGGGGGGGAAAACCCCUUUACCCUCACCAUCAACAGCUCGCAGUCAAG”, the binding signal worked out at 0.341 ± 0.391 log2 fold change.

With “GGUCACGUCUCAAUCAACUCUCUAGAGGGGGGGAAAACCCCUUUACCCUCACCAUCAACAGCUCGCAGUCAAG”, the binding signal is 0.354 ± 0.424 log2 fold change.

Take “GGUCACGUCUCAAUCAACUCCAAGGAGGGGGGGAAAACCCCUUUACCCUCAAUCUCAACAGCUCGCAGUCAAG”: the binding signal is 0.482 ± 0.442 log2 fold change.

As to “GGUCACGUCUCAAUCAACUCCCUAGAGGGGGGGAAAACCCCUUUACCCUCACAAUCAACAGCUCGCAGUCAAG”, the binding signal was 0.389 ± 0.428 log2 fold change.

Take “GGUCACGUCUCAAUCAACUCCCUAGAGGGGGGGAAAACCCCUUUACCCUCAAUGUCAACAGCUCGCAGUCAAG”: the binding signal amounted to 0.558 ± 0.455 log2 fold change.

Consider “GGUCACGUCUCAAUCAACUCAUCGUCAGGAGUUUUCUCCUGUAAACUCAACAGCUCGCAGUCAAG”, for which the binding signal was found to be 0.313 ± 0.233 log2 fold change.

With “GGUCACGUCUCAAUCAACUCAUCGCCAGGAGUUUGCUCCUGUAUUUUCAACAGCUCGCAGUCAAG”, the binding signal turned out to be 0.321 ± 0.274 log2 fold change.

As for “GGUCACGUCUCAAUCAACUCUUUCUCAGGAGUUUACUCCUGUAUAUUCAACAGCUCGCAGUCAAG”, the binding signal worked out at 0.355 ± 0.213 log2 fold change.

Regarding “GGUCACGUCUCAAUCAACUCUUUCUCAGGAGUUUCCUCCUGUUUACUCAACAGCUCGCAGUCAAG”, the binding signal was found to be 0.312 ± 0.17 log2 fold change.

For “GGUCACGUCUCAAUCAACUCAAUCUCAGGAGUUUUCUCCUGUAUACUCAACAGCUCGCAGUCAAG”, the binding signal is 0.429 ± 0.219 log2 fold change.

In the case of “GGUCACGUCUCAAUCAACUCUAUCUCAGGAGUUUACUCCUGUAUAUUCAACAGCUCGCAGUCAAG”, the binding signal is 0.337 ± 0.252 log2 fold change.

The values are drawn from article PMC5892938, “SARNAclust: Semi-automatic detection of RNA protein binding motifs from immunoprecipitation data”.
